Inconclusive results are not listed. Activity calls are given as the source filed them. The call rests on the fitted dose curve; in most records, active means well fitted inhibition curve with a large enough effect; inconclusive means small, poorly fitted or top-dose-only effect; inactive means flat fitted curve, though single readings scatter.
How the values were obtained:
CRL-7250 = normal cell line; assay: Cytotoxic Profiling of Annotated Libraries Using Quantitative High-Throughput Screening (AID 1296008); settings: Five cell lines viability, CellTiter-Glo ATP luminescence, 48-72 h; max response: active compounds read low; on max response: on the % scale 0 is the no-effect control and ±100 the full control effect
Method in brief: (§1)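 Cells exposed to compounds for 48 or 72 hr at 37 degrees Celsius. Viability read as ATP-coupled luminescence with CellTiter-Glo after 10 min at room temperature.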

HEK293 = assay: as above; settings: Five cell lines viability, CellTiter-Glo ATP luminescence, 48-72 h; max response: active compounds read low
Method in brief: as §1

HaCat [1] = assay: as above; settings: Five cell lines viability, CellTiter-Glo ATP luminescence, 48-72 h; max response: active compounds read low
Method in brief: as §1

KB-3-1 = assay: as above; settings: Five cell lines viability, CellTiter-Glo ATP luminescence, 48-72 h; max response: active compounds read low
Method in brief: as §1

NIH3T3 = assay: as above; settings: Five cell lines viability, CellTiter-Glo ATP luminescence, 48-72 h; max response: active compounds read low
Method in brief: as §1

HACAT [2] = assay: qHTS assay to identify novel small-molecules to repurpose for Merkel cell carcinoma treatment (AID 1296009); settings: MCC and control cell lines, CellTiter-Glo viability, 72 h; at 44.8 µM (top of the series) unless noted
Method in brief: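 Dose-response viability screen; 72 hr exposure at 37 degree celsius; CellTiter-Glo added, 10 min room temperature, luminescence read; RLUs scaled between no-cell and DMSO wells.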

Measured: max response
Further: nearly all actives have a fitted effect of over 60% in size.

N[C@@H](Cn1ccc(=O)c(O)c1)C(=O)O
inactive: CRL-7250 -0.877% | HEK293 -0.669% | HaCat [1] | KB-3-1 7.53% | NIH3T3 0.301% | HACAT [2] inactive [at 4.96 µM]

CCCCCOc1ccc(C2SC(=O)NC2=O)cc1OCC (centres undefined)
inactive: CRL-7250 -3.49% | HEK293 3.99% | HaCat [1] | KB-3-1 | NIH3T3 | HACAT [2]

CC(=O)N[C@@H](CCC(N)=O)C(=O)O
inactive: CRL-7250 -5.46% | HEK293 | HaCat [1] | KB-3-1 -6.88% | NIH3T3 -1.83% | HACAT [2]

O=C(Oc1ccccc1)c1cccc(C(=O)Oc2ccccc2)c1
inactive: CRL-7250 -12.1% | HEK293 3.23% | HaCat [1] | KB-3-1 -6.63% | NIH3T3 -5.12% | HACAT [2] inactive [at 92 µM]

COc1ccccc1OCC1CNC(=O)O1 (centres undefined)
inactive: CRL-7250 -7.57% | HEK293 2.95% | HaCat [1] -20.6% | KB-3-1 -0.906% | NIH3T3

C[C@H]1NCc2cc(-c3ccc4c(=O)c(C(=O)O)cn(C5CC5)c4c3OC(F)F)ccc21
inactive: CRL-7250 -16.7% | HEK293 -17.6% | HaCat [1] -3.8% | KB-3-1 -9.83% | NIH3T3 3.52%

CC1(C)S[C@@H]2[C@H](NC(=O)C(c3ccccc3)S(=O)(=O)O)C(=O)N2[C@H]1C(=O)O (some centres undefined)
inactive: CRL-7250 1.53% | HEK293 -0.254% | HaCat [1] -6.19% | KB-3-1 -0.526% | NIH3T3 2.04%

O=C(OCC1(COC(=O)c2cccnc2)CCCC(COC(=O)c2cccnc2)(COC(=O)c2cccnc2)C1O)c1cccnc1
inactive: CRL-7250 -5.9% | HEK293 -9.95% | HaCat [1] | KB-3-1 8.89% | NIH3T3 -1.33% | HACAT [2]

CCOC(=O)OCC/C(SC(=O)OCC)=C(\C)N(C=O)Cc1cnc(C)nc1N
inactive: CRL-7250 -3.12% | HEK293 -0.945% | HaCat [1] -10.8% | KB-3-1 -13.2% | NIH3T3

CCOC(=O)c1ccc(OCCN2C[C@H](O)[C@@H](O)[C@H](O)[C@H]2CO)cc1
inactive: CRL-7250 -7.54% | HEK293 -10.3% | HaCat [1] -6.67% | KB-3-1 | NIH3T3 -0.529%

CO[C@]1(NC(=O)CSC(F)F)C(=O)N2C(C(=O)O)=C(CSc3nnnn3CCO)CO[C@H]21
inactive: CRL-7250 -1.31% | HEK293 -23.2% | HaCat [1] 4.33% | KB-3-1 | NIH3T3 1.66%

CN1C(=O)c2ccccc2C1=O
inactive: CRL-7250 3.83% | HEK293 -4.39% | HaCat [1] -13.2% | KB-3-1 -21% | NIH3T3 -7.13%

Cc1ccccc1C(=O)N1CC/C(=N\OS(=O)(=O)O)c2ccc(Cl)cc21
inactive: CRL-7250 3.76% | HEK293 -7.21% | HaCat [1] -13.2% | KB-3-1 9.71% | NIH3T3 -8.25%

COc1cc(C(=O)NC2CCCNC2)cc(OC)c1OC (centres undefined)
inactive: CRL-7250 1.65% | HEK293 -8.29% | HaCat [1] | KB-3-1 -17.2% | NIH3T3 4.73% | HACAT [2]

CCCOc1ccc2c(c1)CC[C@@H]1[C@@H]2CC[C@]2(C)C(OC)CC[C@@H]12 (some centres undefined)
inactive: CRL-7250 -5.35% | HEK293 -6.37% | HaCat [1] 2.29% | NIH3T3 0.167%

CCOC(=O)C(=O)c1csc(NC=O)n1
inactive: CRL-7250 -5.63% | HEK293 3.1% | HaCat [1] 4.32% | NIH3T3 0.793%

CC(=O)N(CC(O)CO)c1c(I)c(C(=O)NCCO)c(I)c(C(=O)NCC(O)CO)c1I (centres undefined)
inactive: CRL-7250 -7.11% | HEK293 2.15% | HaCat [1] | KB-3-1 -13% | NIH3T3 | HACAT [2]

CC(C)=CCC/C(C)=C/CC/C(C)=C/CCC(=O)OC/C=C(\C)CCC=C(C)C
inactive: CRL-7250 -7.77% | HEK293 -2.81% | HaCat [1] | KB-3-1 -12.9% | NIH3T3 | HACAT [2]

CN1CCC(=C2c3ccccc3CCc3cccnc32)CC1
inactive: CRL-7250 3.77% | HEK293 2.67% | HaCat [1] | KB-3-1 -10.8% | NIH3T3 | HACAT [2]

CC(=O)Nc1ccc(S(=O)(=O)Nc2cc(C)on2)cc1
inactive: CRL-7250 -2.31% | HEK293 4.22% | HaCat [1] | KB-3-1 -4.05% | NIH3T3 | HACAT [2]

Cc1ccc(/C=N/n2c(-c3ccccc3)csc2=S)cc1
inactive: CRL-7250 -8.42% | HEK293 1.19% | HaCat [1] | KB-3-1 -9.01% | NIH3T3 -3.86% | HACAT [2]

Source: PubChem BioAssay (NCATS)
